Among all 96,000 compounds or so, about 20,000 (21%) were called active. Not all results are given here. Unmarked numbers belong to inactive results.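 Rule for the calls: active = CYP2C19 inhibition above a set limit at 5 µM in the primary screen (cut at about 50% in these data); inactive = the rest.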

The target of this assay is Cytochrome P450 2C19 (Homo sapiens) (UniProt P33261). Description: blockers of cytochrome P450 2C19 activity – biochemical, luminescence, ADME assay, primary screen (AID 778).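 Note: plate controls were negative control wells for no effect and 2.5 mM tranylcypromine positive control for full effect.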 To be noted: CYP2C19 Supersomes, luciferin-H EGE luminescence, 30 min; at 5 µM; hits give high values.
Cytochrome P450 2C19 (Homo sapiens), sequence (P33261 whole entry, looked up): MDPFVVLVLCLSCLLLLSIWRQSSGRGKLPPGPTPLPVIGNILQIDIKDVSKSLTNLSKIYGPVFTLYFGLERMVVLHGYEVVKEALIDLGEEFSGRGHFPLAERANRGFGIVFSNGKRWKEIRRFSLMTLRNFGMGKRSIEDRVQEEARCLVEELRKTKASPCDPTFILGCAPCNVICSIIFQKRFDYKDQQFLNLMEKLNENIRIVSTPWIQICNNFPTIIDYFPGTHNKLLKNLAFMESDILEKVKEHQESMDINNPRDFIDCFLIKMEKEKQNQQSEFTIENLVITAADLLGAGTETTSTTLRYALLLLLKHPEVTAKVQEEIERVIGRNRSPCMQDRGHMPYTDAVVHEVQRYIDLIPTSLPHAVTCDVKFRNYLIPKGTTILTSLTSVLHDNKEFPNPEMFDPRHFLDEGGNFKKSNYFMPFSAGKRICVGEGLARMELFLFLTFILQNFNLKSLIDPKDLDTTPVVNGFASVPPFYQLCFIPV
Consider `COCCn1c(CN2CCC(Cc3ccccc3)CC2)nc2c1c(=O)n(C)c(=O)n2C`, for which the inhibition (commonly the change of the read-out against control, counted positive when it falls) was 49.4%.

With `Cc1nc(CNS(=O)(=O)c2ccc(Oc3ccccc3)cc2)cs1`, the inhibition was 73.1% (active).

Turning to `CC(=O)C1C(c2cccc(Oc3ccccc3)c2)NC(=O)NC1(O)C(F)(F)F` (stereo not drawn), the inhibition was 24.4%.

Regarding `O=C(NC1CCCCC1)n1c(=O)oc2cc(S(=O)(=O)N3CCCCC3)ccc21`, the inhibition was 6.9%.

`O=C(Nc1ccccc1C(=O)N1CCOCC1)C1CCC(=O)N1C1CCCC1` (stereo not drawn): the inhibition is -12.6%.

Consider `N/C(=N\OC(=O)CCc1ccccc1)c1ccc(Cl)cc1`, for which the inhibition was -1.3%.

Take `Cc1ccc(-c2nnc(C)c(N3CC(C)OC(C)C3)n2)cc1` (stereo not drawn): the inhibition was 7.3%.

On to `CC(=C1C(=O)c2ccccc2C1=O)N1CCN(c2ccccn2)CC1`, for which the inhibition is 13.1%.

In the case of `O=C(CC12CC3CC(CC(C3)C1)C2)Nc1ccc2c(c1)COC2=O`, the inhibition is 12.8%.

With `COc1ccc(-c2[nH]nc3c2C(c2ccncc2)C(C#N)=C(N)O3)cc1` (stereo not drawn), the inhibition was -1.2%.

Consider `CCOC(=O)NC(C(F)(F)F)(C(F)(F)F)P(=O)(c1ccccc1)c1ccccc1`, for which the inhibition was -3.8%.

Consider `Cc1nc(SC(C)C)[nH]c(=O)c1Cc1ccccc1`, for which the inhibition was 38.8%.

For the molecule `O=C(NCCCNCc1ccccc1)c1ccc(/C=N/O)nc1`, the inhibition was -13.4%.

As for `CCOCCn1c(C(C)C)nc2ccccc21`, the inhibition was 15.5%.

Consider `CCn1c2ccccc2c2cc(NC(=S)N3CCOCC3)ccc21`, for which the inhibition was 11.1%.

`COc1ccccc1CNC(=O)Cn1cc2c(n1)CCCC2`: the inhibition was 20.5%.

As for `CCOC(=O)c1cccc(NC(=O)CN(c2ccc(C)cc2)S(=O)(=O)c2c(C)noc2C)c1`, the inhibition is 17.3%.

In the case of `O=P(O)(CP(=O)(c1ccccc1)c1ccccc1)c1ccccc1`, the inhibition is -1.3%.

`Fc1ccc(OCc2nn3c(Cn4nnc5ccccc54)nnc3s2)cc1`: the inhibition is 26.6%.

In the case of `O=C(CCC(=O)OCc1cccc(C(=O)Oc2ccccc2)c1)Nc1cccc2ccccc12`, the inhibition was 3.8%.

In the case of `Cn1c(=NC(=O)c2ccco2)sc2cccc(F)c21`, the inhibition was 21.9%.

`O=C(Nc1ccncc1)c1c(F)cccc1F`: the inhibition is 52.4% (active).

Consider `O=C(Nc1ccc2c(c1)OCO2)C1CC(c2c(F)cccc2Cl)=NO1` (stereo not drawn), for which the inhibition was 92.7% (active).

Regarding `CC(C)(C)N1CC(c2nc3ccccc3n2Cc2ccc(F)cc2)CC1=O` (stereo not drawn), the inhibition was 12.1%.

Take `COCCCn1c(Cc2csc(Nc3cccc(Cl)c3)n2)nnc1SCC(=O)OC1CCCCC1`: the inhibition is 27.4%.

As for `Cc1ccnc(N2CCN(C(=O)CSc3nc4ccccc4nc3N3CCCCC3)CC2)c1`, the inhibition is 79.1% (active).

With `COc1ccc(/C=N/Nc2nc3ccccc3o2)cc1OC`, the inhibition is -0.5%.

Regarding `COc1ccc(N2C(=O)CC(N3CCC(C(N)=O)CC3)C2=O)cc1` (stereo not drawn), the inhibition was -28.9%.

`COc1ccc(N2CCN(CCNC(=O)c3nnc(Cc4c(F)cccc4Cl)o3)CC2)cc1`: the inhibition is 77.3% (active).

In the case of `CCOc1ccccc1Oc1cn[nH]c1-c1ccc(OC)cc1O`, the inhibition was 100% (active).

With `O=C(Nc1sc2c(c1-c1nc3ccccc3[nH]1)CCCC2)C1CC1`, the inhibition was 9.4%.

Consider `CCc1ccc(CCC(=O)Nc2ccc(S(N)(=O)=O)cc2)o1`, for which the inhibition is -6.2%.

Consider `COC(=O)c1ccc(Cc2ccccc2)o1`, for which the inhibition is -1.3%.

For `Cc1cc(NC(=O)CSc2nnc(-c3ccc(Cl)s3)o2)no1`, the inhibition is 32.4%.

On to `Cc1cc(N2CCCC2)n2nc(C)c(-c3ccccc3)c2n1`, for which the inhibition was -17.7%.

With `Cc1ccc(SCC(=O)c2cc(C)c(OC(=S)N(C)C)c(C)c2)cc1`, the inhibition was 66.7% (active).

As to `Cc1cccc(OCc2nnc(SCC(=O)N3CCN(C(=O)c4ccco4)CC3)n2C)c1C`, the inhibition was 1.1%.

Turning to `Cc1ccc(N2CCN(c3ccc(C)cc3)C2c2ccccn2)cc1`, the inhibition was 27.1%.

As to `Cc1ccc(N2C(=O)C3C(c4ccccc4)(C2=O)C3(c2ccccc2)c2ccccc2)cc1` (stereo not drawn), the inhibition is 8.1%.

For the molecule `Cc1cccn2c(=O)c(/C=C(\C#N)S(=O)(=O)c3ccc(Cl)cc3)c(N3CCC(C(N)=O)CC3)nc12`, the inhibition was 86.2% (active).

In the case of `COC(=O)C1=C(Nc2ccc(OC)cc2)C=C(C)C(C(=O)OC)C1c1ccc(C)cc1` (stereo not drawn), the inhibition is 33.3%.

Take `Cc1ccc(S(=O)(=O)Cn2nnnc2CN2CCN(Cc3ccc4c(c3)OCO4)CC2)cc1`: the inhibition is 24.5%.

For the molecule `Cc1ccc(S(=O)(=O)N(c2cccc(C)c2)C2CCS(=O)(=O)C2)cc1` (stereo not drawn), the inhibition is -10.2%.

With `Cc1cccc(N(CC(=O)Nc2ccc(-c3nc4ccc(C)cc4s3)cc2)S(C)(=O)=O)c1`, the inhibition is 1.8%.

With `COc1ccc(N2C(=O)C3CCCN3C2c2cccc(OC)c2)cc1` (stereo not drawn), the inhibition is 30.1%.

For `Cc1nn(Cc2ccc(C(=O)N3N=C(C(F)F)CC3(O)C(F)F)cc2)c(C)c1[N+](=O)[O-]` (stereo not drawn), the inhibition was 10%.

For `O=c1[nH]c(=O)n(Cc2ccco2)c2c1C(C(F)(F)F)(C(F)(F)F)N=C(c1ccco1)N2`, the inhibition was -12.6%.

`Cc1nn(C)cc1C(=O)NNC(=S)Nc1ccc(Cl)cc1`: the inhibition is 8.5%.

Consider `O=C(Nc1ccccc1F)C1C2C=CC3(O2)C1C(=O)N(c1cccnc1)C3C(=O)NC1CCCCC1` (stereo not drawn), for which the inhibition is -8.2%.

With `O=S(=O)(NCc1ccccn1)c1ccc(Br)s1`, the inhibition was 61.6% (active).

Regarding `O=C(OCC(=O)N1CCCC1)c1ccco1`, the inhibition is 0.8%.

With `Clc1ccccc1-c1cc(COc2ccc3ccccc3c2)no1`, the inhibition was 3.1%.

With `CCn1c(SCC(=O)NCC2CCCO2)nc2cc(S(=O)(=O)N3CCCCC3)ccc21` (stereo not drawn), the inhibition was 11%.

For `CCc1c(C)nc2cc(C)[nH]n2c1=O`, the inhibition was -0.7%.

As for `COCCOC(=O)C1=C(C)N=c2s/c(=C\c3cccs3)c(=O)n2C1c1cccs1` (stereo not drawn), the inhibition was 45.2%.

Regarding `O=C(NCCc1ccc2c(c1)OCCO2)c1cc2ccccc2o1`, the inhibition is 41.2%.

For `O=C(NCc1ccco1)c1ccc(Cn2c(=O)c3sccc3n(Cc3ccc(F)cc3)c2=O)cc1`, the inhibition was 79.8% (active).

On to `CC1(C)CC(=O)C(C=NCCN2CCN(C(=S)Nc3cccc(Cl)c3)CC2)=C(O)C1`, for which the inhibition is 60.5% (active).

Turning to `O=C1Cc2ccccc2Sc2ccc(Cl)cc21`, the inhibition was 58.3% (active).

Consider `NC(=O)CCCC1=NS(=O)(=O)c2ccccc2N1`, for which the inhibition was -6.5%.

Consider `Cc1cc2nc(C)n(CCCNC(=O)Nc3ccccc3)c2cc1C`, for which the inhibition is 20.3%.

For the molecule `Cc1cccc(N(CC(=O)N2CCOCC2)S(C)(=O)=O)c1`, the inhibition was 3.3%.

Regarding `O=S1(=O)C=C(SCCN2CCCC2)c2ccccc21`, the inhibition is 28.3%.

For the molecule `CSc1ccc(/C=N\NC(=O)COc2ccc(Cl)cc2Br)cc1`, the inhibition is 76.4% (active).

For the molecule `CCCC1NC(=O)NC(C)=C1C(=O)OCC` (stereo not drawn), the inhibition is 17%.

Take `Cc1ccc(CNC(=O)c2ccccc2CCc2ccccc2)cc1`: the inhibition was 13.9%.

As for `CN(C)C(CNC(=O)CCCOc1ccccc1)c1ccco1` (stereo not drawn), the inhibition was 84.2% (active).

Consider `COc1ccc(C2CC(=O)C=C(NCC3CCCO3)C2)cc1` (stereo not drawn), for which the inhibition is 19.6%.

As to `Cc1nc2ccccc2cc1O`, the inhibition is 0.7%.

Turning to `O=C(CCC(=O)N1CCN(S(=O)(=O)c2ccccc2)CC1)NC1CCCc2ccccc21` (stereo not drawn), the inhibition is 17.7%.

Regarding `CCN(CC(=O)Nc1ccccc1OC)C(=O)Cn1cnc2ccccc2c1=O`, the inhibition is 1.7%.

For `O=C(Cc1ncc(C(F)(F)F)cc1Cl)Nc1cccc(Br)c1`, the inhibition is 55.7% (active).

Consider `CCN(CC)C(=O)CSc1nnc(-c2cnccn2)n1-c1ccc(C)cc1`, for which the inhibition was -1.8%.

Consider `Cc1cc(N2CCN(S(=O)(=O)c3ccc(C)c(C)c3)CC2)c2ccccc2n1`, for which the inhibition was 95.8% (active).

Regarding `Cc1cc(=O)n2c3c(cccc13)CCC2`, the inhibition is 18.8%.

On to `CCOc1cccc(-c2nnc3sc(COc4ccc(OC)cc4)nn23)c1`, for which the inhibition was 19.8%.

As for `COc1ccc(NC(=O)c2c(C)oc3c2CCCC3)cc1`, the inhibition is 24.5%.

For the molecule `O=C(CSCc1c(Cl)cccc1Cl)NN1C(=O)c2ccccc2C1=O`, the inhibition is 43.5%.

As to `c1ccc(CSc2nnc(-c3ccco3)c(-c3ccco3)n2)cc1`, the inhibition is 44.4%.

Consider `COc1ccc2c(c1OC)C(=O)N(c1ncn[nH]1)C2`, for which the inhibition was -17.6%.

On to `COc1ccccc1NC(=O)CSc1nc2sc(C)c(C)c2c(=O)n1Cc1ccco1`, for which the inhibition is 92.9% (active).

As for `C=C1c2cc(CC)ccc2NC(=O)N1c1ccc(C)cc1`, the inhibition was 32.6%.

On to `COc1cc(C2C(C#N)=C(N)Oc3n[nH]c(-c4ccccn4)c32)cc(OC)c1OC` (stereo not drawn), for which the inhibition is 1.9%.

For the molecule `O=C(O)C1CCCN(S(=O)(=O)c2cccc3cccnc23)C1` (stereo not drawn), the inhibition was -11.3%.

Consider `O=P(c1ccc2c(c1)OCCO2)(N1CCOCC1)N1CCOCC1`, for which the inhibition is 21.2%.

Turning to `O=C(NCCc1ccccn1)c1cc(C(=O)C2CCCCC2)c[nH]1`, the inhibition is -1.5%.

With `N#C/C(=C1\CCCN1)c1nc(-c2ccccc2)cs1`, the inhibition is 54.2% (active).

Consider `FC(F)(F)c1nc2ccccc2nc1N/N=C/c1ccc(Cl)cc1`, for which the inhibition is 16.6%.

On to `CCOC(=O)N1CCN(C(=O)c2cc3c(-c4ccc(Cl)cc4)nn(C)c3s2)CC1`, for which the inhibition is 9.1%.

Turning to `Cn1c(CO)cnc1SCc1ccccc1`, the inhibition was 39.7%.

Turning to `O=C(Nc1ccc(Br)cc1)c1cccc(NC(=O)C2C3CC4OC(=O)C2C4C3)c1` (stereo not drawn), the inhibition was 24.6%.

Consider `N#Cc1nc(COc2ccc(-c3ccccc3)cc2)oc1NCc1cccnc1`, for which the inhibition is 51.7% (active).

Take `CC(C)(C)NC(=O)C(c1ccco1)N(Cc1ccc2c(c1)OCO2)C(=O)Cn1nnc2ccccc21` (stereo not drawn): the inhibition was 48.8%.

As for `O=C(N/N=C/c1ccc(O)cc1)/C(=C/c1ccc([N+](=O)[O-])cc1)NC(=O)c1ccccc1`, the inhibition was 7.9%.

Regarding `O=C(C1CCN(S(=O)(=O)c2cnc[nH]2)CC1)N1CCN(Cc2ccc3c(c2)OCO3)CC1`, the inhibition was 11.6%.

As to `OCCNc1nc2ccccc2[nH]1`, the inhibition is -4.7%.

Consider `Cn1nc(C(F)(F)F)c2cc(NC(=O)OCC(C)(C)C)sc21`, for which the inhibition was 34.6%.

For the molecule `CCOC(=O)CN(C(=O)CN1CCOCC1)c1ccc(Br)cc1`, the inhibition is 64.6% (active).

Values taken from PubChem BioAssay AID778 (Sanford-Burnham Center for Chemical Genomics, 2007).
